Reference: the supplement of paper PMC11417369
In all, about 25,000 sequences were measured (“ln(normalized median fluorescence intensity)”: median about 7.1, highest 2% from about 10 on). The list comes from a sample in which the highest values are over-represented; it also holds similar and randomly drawn sequences.

These sequences were tested on PfSIP2 AP2 domain 1 (GST-tagged) (assay: gcPBM binding intensity (ln(normalized median fluorescence intensity)); higher = stronger DNA binding).
Method in brief: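 GST-tagged P. falciparum DNA-binding domains, expressed in E. coli (about 25 μg on average), were applied for 1 h to an Agilent 4 × 180k array of primer-extended double-stranded 36-bp intergenic genomic probes plus negative controls. The binding buffer was 1× PBS with 1% milk, 0.2 mg/ml BSA, 0.5% salmon testes DNA and 0.03% Triton X-100. Bound protein was detected with Alexa488 anti-GST antibody and scanned at 488 nm. Binding intensity is the highest Masliner-normalised natural-log median intensity across replicate spots of either probe orientation.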

Sequence	gcPBM binding intensity (ln)
TATGTATAAATATATGCACACATATATATATTTATA [CACACA_site9150]	7.18
ATATGTAAATAAATATGTACTCATTTATTATTTTAT [XGTACX_site8748]	7.06
AAATATAATATACAAAGTACTTTTTCATCTTATATA [XGTACX_site8771]	6.84
TAATGTTGAGAATTTTGTACATATAGATCAATTTAT [XGTACX_site5426]	6.84
ATATCGTGTGCATTAACACACATTTATTTGAATAAA [CACACA_site7162]	7.65
AAAAACAAACTGTGCATGCACCAAAAAAAAAAAAAA	10.4
CATAACATAAAATAGGTGCACAAAAATTGTAATTGA	11.2
ATTGTGCACTTATATGCACACATTTTAGTTTTTTTT [CACACA_site2028]	10.6
TATATTTCTTCTATAACATGCAGATATATGAAAATA [TGCATGCA_site971]	7.11
AATATATTTTCCTGCAAACACACATATAAATGTGTA [CACACA_site532]	6.96
ATATATATATATAGTGCACACATATAAAATATATAT [CACACA_site8884]	10.1
CTATTGTTAAATATAATACACACGTTTTTAAAAATA [CACACA_site2183]	6.97
ATATCGTTATTTTTATGTACTAAAATATTTAATTAT [XGTACX_site3516]	7.09
CCAACATGCCCACGCACACACAAAAAAAGCATGCAT [CACACA_site4217]	7.23
TATATATATTTTATATGTACGTATGGAACAATATGA [XGTACX_site8167]	7.38
ACCTATATAAGTTATACACACAAATATAGATATATA [CACACA_site7356]	7.06

Sequence	gcPBM binding intensity (ln)
TTTAACTTTTATATAACACACATATTGTAATTATGT [CACACA_site6486]	7.05
CATTATAAAAAATAAAAAAGAAATAATTGTATATGC [CACACA_negctrl_site478]	7
TAATAAATGTTATTAGTGCATAATAGATAATATATT	8.29
CAAAATTAATAAGTCACACACACATCTATAATATAT [CACACA_site6519]	6.78
TATGTATGTGCTTGTGCGCACCGATAATATAGCCAA	9.96
GAAATTATGTAAAAAAGTACTAACATACATATATAT [XGTACX_site1794]	7.18
AAAAAAAAAATTTAGGTGCATACAAATAAATTATAT [GTGCAC_site9521]	9.85
CCTTAAAATAAGATATGTACGCAAAGGAAAACAAAG [XGTACX_site6057]	7.62
TTTTTGTTATTATGTGTGCACATATATATATATATA	9.79
TTTTTTTCAATATTTGCACACGATTAAAATATTTAA [CACACA_site5266]	7.28
TGTTAAAAAATGGATGCACACATTAAATAAAAAGTA [CACACA_site1660]	8.9
GTATAGTACAAATAAGTGCATATAAAAGAAATACAG	8.56
AAATAAATAAATAGAGTGCATATATATATATATTTT	8.61
TAAGAGTAGTTATATACACACATGTATATTATAGTT [CACACA_site6815]	6.84
GAAGTAGATGGAAAAGTGCACTGTAATGGTTATATT	10.3
